Laboratory results from PubChem BioAssay (NCI).
This is part of a sample that, as a whole, favours compounds with a hit. Of some 83,000 tested, about 20% had one in any assay.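 The test compound was applied at a single concentration to cells in 96-well plates for 48 hours, and percent growth was recorded.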 A number with no mark means an inactive call. The source made the active and inactive calls. How the source made its calls: active means growth percent below 10; inactive means the rest.

Tests used:
Assay in all cases: NCI-60 one-dose screen, 48 h (100 = growth as untreated, 0 = no growth, -100 = all killed)
Details in all cases: 10 µM unless noted
K-562 leukemia = system: K-562 leukemia
MALME-3M melanoma = system: MALME-3M melanoma
MDA-MB-231 breast = system: MDA-MB-231 breast
RXF 393 renal = system: RXF 393 renal
SF-268 CNS = system: SF-268 CNS
SF-295 CNS = system: SF-295 CNS
SF-539 CNS = system: SF-539 CNS
UACC-257 melanoma = system: UACC-257 melanoma
M14 melanoma = system: M14 melanoma
HCT-15 colon = system: HCT-15 colon
HT29 colon = system: HT29 colon
SNB-75 CNS = system: SNB-75 CNS
SNB-19 CNS = system: SNB-19 CNS
U251 CNS = system: U251 CNS
PC-3 prostate = system: PC-3 prostate
SK-MEL-5 melanoma = system: SK-MEL-5 melanoma
UACC-62 melanoma = system: UACC-62 melanoma
LOX IMVI melanoma = system: LOX IMVI melanoma
SK-MEL-28 melanoma = system: SK-MEL-28 melanoma
SK-MEL-2 melanoma = system: SK-MEL-2 melanoma

SMILES | growth (K-562 leukemia) | growth (MALME-3M melanoma) | growth (MDA-MB-231 breast) | growth (RXF 393 renal) | growth (SF-268 CNS) | growth (SF-295 CNS) | growth (SF-539 CNS) | growth (UACC-257 melanoma) | growth (M14 melanoma) | growth (HCT-15 colon) | growth (HT29 colon) | growth (SNB-75 CNS) | growth (SNB-19 CNS) | growth (U251 CNS) | growth (PC-3 prostate) | growth (SK-MEL-5 melanoma) | growth (UACC-62 melanoma) | growth (LOX IMVI melanoma) [%] | growth (SK-MEL-28 melanoma) | growth (SK-MEL-2 melanoma)
COc1ccccc1C(=O)CSc1nc(Nc2ccc(S(N)(=O)=O)cc2)c2ccccc2n1 | 85.7% | 90.2% | 77.3% | 97.1% | 89.9% | 97.6% | 81.2% | 111% | 94.1% | 92.4% | 102% | 106% | 85.7% | 93% | 92.6% | 91.7% | 88.6% | 16.1 | 96.8% | 98.1%
COc1cccc(OC)c1-c1nnn(C)c1C(=S)N1CCN(c2ccc([N+](=O)[O-])cc2Cl)CC1 | 91.5% | 89.2% | 90.5% | 82.4% | 98.9% | 89.9% | 95.8% | 108% | 97% | 89.6% | 104% | 92.2% | 92.7% | 97.9% | 54% | 90.1% | 69.1% |  | 98.3% | 110%
O=C(N/N=C/c1cccs1)c1[nH]c2ccc(Br)cc2c1-c1ccccc1 | 4.72% (active) | 58.2% | 5.46% (active) | 62.8% | 35.3% | 15.9% | 2.22% (active) | 61.2% | 1.81% (active) | 9.74% (active) | -23.3% (active) | 31.4% | 32.3% | 19.1% | 26.1% | -36.7% (active) | 43% |  | 60.7% | 20.3%
COc1ccc(/C=C/C(=O)c2ccc(NC(=O)CSc3nnc(-c4ccc5nc(-c6ccc(Cl)cc6)[nH]c5c4)o3)cc2)cc1 | 87.3% | 93.5% | 98.4% | 107% | 114% | 100% | 94.3% | 110% | 106% | 94.9% | 106% | 98.5% | 106% | 96% | 82.5% | 89.7% | 83.8% |  | 113% | 111%
Nc1nc(N)c2c(n1)NC(c1ccc(C(F)(F)F)cc1)CC(c1ccc(Nc3nc(NCCO)nc(Nc4ccc(Cl)cc4)n3)cc1)=N2 (stereo not given) | 1.08% (active) | -79% (active) | -59.4% (active) | -78.8% (active) | -29.4% (active) | -79.5% (active) | -86.2% (active) | 74.1% | -86.9% (active) | -54.4% (active) | -66.6% (active) | 35.4% | -79.1% (active) | -22.3% (active) | -31.5% (active) | -92.8% (active) | -41.5% (active) |  | -94.6% (active) | -80.3% (active)
Cc1cc(C(NC(=O)CCCCCNc2cccc3c2C(=O)N(C2CCC(=O)NC2=O)C3=O)c2cccnc2)c(O)c2ncccc12 (stereo not given) | 17.8% | -14.3% (active) | -11.5% (active) | 17.2% | 23.6% | 6.66% (active) | 21.5% | 26.2% | -5.27% (active) | 19% | 20.5% | 8.96% (active) | 21.7% | 30.7% | 6.73% (active) | -58.7% (active) | 18.5% |  | 25.2% | -16.9% (active)
N#Cc1c(-c2ccc(Cl)cc2)nc2c(-c3ccccc3)c(Nc3ccccc3)nn2c1N | 67.3% | 79.9% | 26% | 78.8% | 82.4% | 46% | 80.6% | 105% | 70.1% | 67.2% | 62.9% | 4.2% (active) | 72.8% | 19.8% | 62.2% | 92.9% | 62.8% |  | 82.5% | 96%
O=C(O)CCCCCN1C(=O)/C(=C/c2ccc(O)c(O)c2)SC1=S | 100% | 97.5% | 91.8% | 124% | 103% | 99.3% | 96% | 108% | 106% | 101% | 116% | 95.1% | 96.1% | 103% | 117% | 98.9% | 96.8% |  | 102% | 140%
N#Cc1nc(-c2ccccc2)oc1N1CC[C@@H](CO)C1 | 96% | 110% | 99.1% | 118% | 105% | 97.1% | 102% | 110% | 103% | 100% | 107% | 98.3% | 94% | 103% | 92.2% | 99.6% | 92.4% |  | 101% | 110%
COC(=O)C1CN(S(=O)(=O)/N=C2\NC(=O)NC2=C(Cl)Cl)C1 | 101% | 104% | 106% | 123% | 103% | 104% | 101% | 101% | 101% | 107% | 111% | 113% | 100% | 105% | 99.3% | 100% | 95.7% |  | 112% | 108%
COc1cc(/C=C/C(=O)c2ccc(Cl)cc2)ccc1Oc1nc(NCCO)nc(N2CCOCC2)n1 | 35.9% | 93.5% | 104% | 97.8% | 97.6% | 101% | 95.9% | 114% | 98.7% | 98.2% | 111% | 97.8% | 99.3% | 94% | 95.3% | 99.7% | 93.9% |  | 108% | 99.7%
COC(=O)C(Cc1ccccc1)NS(=O)(=O)/N=C1\NC(=O)NC1=C(Cl)Cl (stereo not given) | 91.8% | 94.8% | 101% | 119% | 82.9% | 99.5% | 54% | 91% | 92.9% | 99.5% | 127% | 106% | 94.2% | 106% | 90% | 98.1% | 78.8% |  | 102% | 60.3%
CC(=O)Oc1ccccc1C(=O)Nc1cc(C(C)C)ccc1C | 7.45% (active) | -6.69% (active) | 7.22% (active) | -2.41% (active) | 19.8% | 11.3% | 15.6% | -9.44% (active) | 33.2% | 14% | 91.5% | 26.1% | 17.5% | 10.1% | 22.1% | -31.9% (active) | 16.9% |  | 18% | -22.9% (active)
COc1ccc(C(=O)/C=C/c2ccc(Oc3nc(NCCO)nc(N4CCOCC4)n3)c(OC)c2)cc1 | 6.9% (active) | 84.7% | 85.3% | 108% | 85.5% | 104% | 82.5% | 89.9% | 86.8% | 36.2% | 35% | 89.6% | 69.3% | 43.1% | 80% | 95.2% | 70.3% |  | 97.3% | 101%
COc1ccc(C(=O)/C=C/c2ccc(OCc3ccc(C)cc3)c(OC)c2)cc1OC | 25.4% | 87.8% | 59% | 103% | 72.4% | 75.2% | 72.1% | 80.3% | 86.8% | 34.4% | 68.8% | 72% | 69.8% | 49.9% | 55.9% | 64.5% | 54.5% |  | 82.3% | 94.3%
CN(C)c1ccc(-c2c(NC(C)(C)C)nc3c(OCCc4ccccc4)cccn23)cc1 | 3.1% (active) | 12.9% | 25.5% | -25.8% (active) | 56.6% | -12.7% (active) | 17.8% | 3.18% (active) | 29.7% | 0.0072% (active) | 10.2% | 48.4% | 19.3% | 13.6% | 0.316% (active) | -69.4% (active) | 35.1% |  | 35.1% | 25.3%
